Source: PubChem BioAssay (National Center for Advancing Translational Sciences (NCATS))
Sm TGR inh: qHTS Assay for the Inhibitors of Schistosoma Mansoni Peroxiredoxins; Potency, µM (highest dose often 114 µM), actives largely listed as inhibitors; hit rate 3% among 360,000; Schistosoma mansoni thioredoxin glutathione reductase (TGR), Q962Y6; purified TGR, DTNB reduction, TNB absorbance 405 nm; further: nearly all actives have a fitted effect of over 60% in size
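TGR 20 nM + NADPH 100 uM (dispensed conc.), cpd preinc 15 min RT; start with NADPH (500 uM addition) then DTNB (15 mM addition). Kinetic TNB absorbance, 405 nm filter. Four-parameter Hill fit across titration.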
HCMV inh: qHTS Assay for inhibitors of the human cytomegalovirus (HCMV) | HFF cells, HCMV-luciferase reporter, 72 h; hits give low values | activity change, negative = inhibition, % at 57.5 µM | hit rate 4.5% among 410,000 | AID 1259415, 2018; in the data active means activity change below about -60%; inconclusive means no clear call, values can overlap the other calls; inactive means above about -39%
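Two compound doses tested in HFFs infected with HCMV-luciferase, MOI 1 PFU/cell, 72 h at 37C. Lysate luminescence read with OneGlo; data normalized against buffer-only and 10uM Salinomycin inhibitor controls.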
VACV Venus inh: qHTS for Stage-Specific Inhibitors of Vaccinia Orthopoxvirus: Venus Reporter Primary qHTS. Vaccinia virus Venus reporter expression, fluorescence. Potency, µM (doses to about 36.5 µM), usual class: inhibitors. hit rate 0.46% among 330,000. AID 720580, 2013; calls by dose curve; tested in A549 cells; further: nearly all actives have a fitted effect of over 30% in size
VACV mCherry inh: qHTS for Stage-Specific Inhibitors of Vaccinia Orthopoxvirus: mCherry Reporter Primary qHTS. hit rate 0.63% among 310,000. Vaccinia virus mCherry reporter infection, fluorescence. Potency, µM (highest dose often 36.5 µM), hits mostly inhibitors; calls by dose curve; tested in A549 cells; further: nearly all actives have a fitted effect of over 35% in size
FMDV antiviral: High Throughput Screening for Foot and Mouth Disease Virus Antivirals; FMDV antiviral cell-based qHTS; Potency, µM (highest dose often 57.9 µM), hits mostly inhibitors; hit rate 1.2% among 410,000; calls by dose curve; tested in HEK293T cells; further: read-out not given here; nearly all actives have a fitted effect of over 45% in size
HCV inh: qHTS Assay for Inhibitors of Hepatitis C Virus (HCV). Huh7.5.1 HCVcc-Cre infection, luciferase reporter, 44 h. Potency, µM (titrated, usually from 41.8 µM), most hits filed as inhibitors. hit rate 3.4% among 340,000. AID 651820, 2012
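Antiviral activity was scored by luciferase reporter output from cells infected with HCVcc-Cre (~0.5 moi) in presence of compound, 44 h infection period, cells seeded 1,000/well 4 h prior.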
Large screens that a line does not name were inactive. Most compounds without a hit are left out; they make up all but 9.3% or so of the library. Unless noted, the call rests on the fitted dose curve; in most records, active means well fitted curve in the direction sought with a large enough effect; inconclusive means small, poorly fitted or top-dose-only effect, or another doubt; inactive means no such curve, though single readings can be large; an effect the other way counts as inactive or inconclusive.

Cc1cc2oc(=O)cc(CN3CCN(S(=O)(=O)c4ccc5c(c4)OCCO5)CC3)c2cc1C	HCMV inh inconclusive, HCV inh 7.1µM (no result: VACV Venus inh, VACV mCherry inh)
CCCC(=O)NC(c1ccc(N(C)C)cc1)c1c(O)ccc2ccccc12 (configuration not stated)	none
COc1ccc(NC(=O)C(c2ccccc2)c2ccccc2)cn1	none
CC(C)c1ccc(/C=N/n2c(-c3ccccc3)n[nH]c2=S)cc1	HCMV inh -66 (no result: VACV Venus inh, VACV mCherry inh)
Cc1cc(C)c(CN2CCN(C(=O)Cn3cnc(C(=O)Nc4ccc(C)c(C)c4)n3)CC2)c(C)c1	HCMV inh -102, VACV Venus inh inconclusive, FMDV antiviral inconclusive, HCV inh inconclusive (no result: Sm TGR inh)
CSc1ccc(C(=O)/C=C/c2ccc(N)cc2)cc1	VACV Venus inh inconclusive
COC(=O)C1=C(O)/C(=C\c2ccc(CNS(=O)(=O)c3ccccc3)o2)N=C1C	Sm TGR inh 40µM
COc1cc(/C=N/n2c(-c3ccccc3)n[nH]c2=S)ccc1O	none (no result: VACV Venus inh, VACV mCherry inh)
Cn1c(-c2ccc(Br)o2)nc2cc(Br)ccc21	Sm TGR inh 13µM (no result: VACV mCherry inh)
Cc1cc(N/N=C/c2ccc(F)cc2)nc(-n2nc(C)cc2C)n1	HCMV inh -96.4, VACV Venus inh inconclusive, VACV mCherry inh inconclusive, HCV inh 2µM
Cc1ccc(/C=C/C(=O)NCc2ccco2)o1	Sm TGR inh 12.6µM (no result: VACV Venus inh, VACV mCherry inh, FMDV antiviral)
CN(C)C(=S)Nc1ccc(N2CCOCC2)cc1	none (no result: VACV Venus inh, VACV mCherry inh)
CC(=O)NC(CC(=O)N(C)Cc1c(F)cccc1Cl)c1ccccc1 (configuration not stated)	none
Cc1cccc(N2CCN(C(=S)Nc3ccc4nc(N5CCOCC5)cc(C)c4c3)CC2C)c1 (configuration not stated)	HCV inh inconclusive (no result: VACV Venus inh, VACV mCherry inh)
c1ccc(C[n+]2cccc(-c3ccccc3)c2)cc1	HCMV inh -72, VACV mCherry inh inconclusive
CCOc1ccccc1NC(=O)Cn1nnc(C(=O)NCc2ccc(F)cc2)c1N	none (no result: HCV inh)
Nc1nc(SCC(=O)Nc2cccnc2Cl)n[nH]1	none (no result: VACV Venus inh, VACV mCherry inh)
O=C(NCc1ccccc1)Nc1cccn(Cc2ccccc2F)c1=O	none
CCCSC1=C(C#N)C(c2cccs2)C(C(=O)Nc2ccccc2)=C(C)N1 (configuration not stated)	Sm TGR inh 35µM, HCMV inh inconclusive, VACV Venus inh inconclusive, HCV inh 11µM (no result: VACV mCherry inh)
CCOC(=O)Cc1c(Sc2ccccc2)c2cc(C)ccc2n1C	HCMV inh -60
Fc1ccc(-c2cc3nc4c(c(N5CCOCC5)n3n2)CCCC4)cc1	HCV inh inconclusive (no result: FMDV antiviral)
Cc1ccccc1Cn1cccc(C(=O)Nc2nc3ccccc3s2)c1=O	HCMV inh -71, FMDV antiviral 22µM (no result: HCV inh)
Cn1c(CCN2CCCCC2)nc2cc(NC(=O)COc3ccccc3)ccc21	HCMV inh -73 (no result: VACV Venus inh, VACV mCherry inh)
CCCC(c1nnnn1Cc1ccc(OC)cc1)N1CCN(c2ccccc2OC)CC1 (configuration not stated)	FMDV antiviral 35µM, HCV inh inconclusive (no result: VACV mCherry inh)
NS(=O)(=O)c1ccc(N=Nc2c[nH]c(=O)c(O)c2)cc1	Sm TGR inh 8.9µM
O=C(NCc1ccccc1CN1CCCC1)c1ccc(Cl)c(S(=O)(=O)N2CCCC2)c1	HCV inh 13µM
O=C(Nc1ccc(CN2CCOCC2)cc1)c1ccc(N2CCCC2)c([N+](=O)[O-])c1	HCV inh inconclusive
CC(=O)Nc1ccc(S(=O)(=O)Nc2ccccn2)cc1	none
O=C1CC(SCCc2nc3ccccc3[nH]2)C(=O)N1c1ccc(Cl)cc1 (configuration not stated)	Sm TGR inh inconclusive
C/C(=C\C(=O)c1c(O)cc(C)oc1=O)N(C)C	none
Nc1ccn([C@@H]2O[C@H](CO)[C@@H](O)[C@H]2O)c(=O)n1	none (no result: Sm TGR inh)
Cc1ccccc1NC(=O)Cn1nnc(C(=O)NCc2ccco2)c1N	VACV Venus inh 4µM, VACV mCherry inh inconclusive
CC(=O)Nc1ccc(S(=O)(=O)NC(CC(=O)O)c2ccc(C)cc2)cc1 (configuration not stated)	none (no result: VACV Venus inh, VACV mCherry inh)
O=C(COC(=O)c1cccnc1)Nc1ccc2c(c1)OCO2	HCMV inh -83.6 (no result: Sm TGR inh, VACV Venus inh, VACV mCherry inh)
CCOC(=O)CSc1nc2ccccc2c(=O)n1CC1COc2ccccc2O1 (configuration not stated)	HCV inh 2.51µM (no result: VACV Venus inh, VACV mCherry inh)
Cc1cc(Cl)nc(SCC(=O)c2ccccc2)n1	none (no result: VACV Venus inh, VACV mCherry inh)
C=CCNC(=S)Nc1ccc2cn[nH]c2c1	Sm TGR inh 40µM
Cc1ccc(S(=O)(=O)/N=C(\Sc2ccccc2)c2ccccc2)cc1	Sm TGR inh 7.9µM, HCV inh inconclusive (no result: VACV Venus inh, VACV mCherry inh)
CCOCCCN(C(=O)c1snc(C(N)=O)c1N)C(C(=O)NCCC(C)C)c1ccc(Cl)cc1 (configuration not stated)	none
CCC1CN(C(=O)N2CCC(C(=O)NCCc3ccc(OC)cc3OC)CC2)c2ccccc2O1 (configuration not stated)	FMDV antiviral inconclusive, HCV inh 13µM (no result: VACV Venus inh, VACV mCherry inh)
C/C(=N\Nc1nc(Cl)c(Cl)cc1Cl)c1ccc(S(=O)(=O)NCc2ccco2)cc1	HCMV inh inconclusive, VACV mCherry inh inconclusive, HCV inh 6.31µM
Cc1ccc(C=C(C#N)C(=O)c2ccccc2)cc1	none (no result: Sm TGR inh, HCV inh)
CCN(CC)CCCOc1ccc(Cl)c(Cl)c1	HCV inh inconclusive
CCOC(=O)C1CCCN(C(=O)c2cccc(S(=O)(=O)N(C)c3c(C)n(C)n(-c4ccccc4)c3=O)c2)C1 (configuration not stated)	HCMV inh -99
COc1ccc(-c2nnc(SCC(=O)Nc3ccc(C(C)=O)cc3)nc2-c2ccc(OC)cc2)cc1	none (no result: HCV inh)
Cn1c(SCc2ccc(Br)cc2)nc2ccccc2c1=O	FMDV antiviral inconclusive, HCV inh inconclusive
Cc1noc(C(=O)NCc2ccc(F)cc2)c1Cl	HCMV inh inconclusive
Cc1ccc(/C=C/C(=O)NCc2ccc3c(c2)OCO3)o1	Sm TGR inh 12.6µM, HCMV inh -62.4
Cc1ccc2nc(C)cc(C(=O)OCC(=O)Nc3cccnc3Cl)c2c1	HCMV inh -76
